Consider 24 compounds from PubChem BioAssay (Tox21).

A number with no mark means an inactive call. Results filed as inconclusive are left out. Activity calls are given as the source filed them. Unless noted, calls come from the whole dose curve; as a rule, active = well fitted curve in the direction sought with a large enough effect in the repeat runs; inconclusive = weak or mixed curves; inactive = no such curve, though single readings can be large; an effect the other way counts as inactive or inconclusive.

Test [1] can be described thus: Caspase-3/7 induction in HepG2 cells by small molecules, qHTS assay (AID 1346978). Note: nearly all actives have a fitted effect of over 15% in size. An outline of the steps:
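Caspase-3/7 induction was measured by Caspase-Glo 3/7 luminescence (30 min, room temperature) after a 17 hr compound exposure of wild-type HepG2 cells seeded at 2,000 per well and pre-incubated 5 hr.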
On the technique in general: Quantitative high-throughput screening tests each substance at several concentrations.

A short description of test [2]: Caspase-3/7 induction in CHO-K1 cells by small molecules, qHTS cell viability counter screen (AID 1346979). Note: nearly all actives have a fitted effect of over 35% in size. Note: potency is the fitted concentration of half-maximal effect. An outline of the steps:
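Seeding: 1,500 CHO-K1 cells/well. Rest: 5hr, 37C. Treatment: compounds in DMSO, 16hr. Read: CellTiter-Fluor, 1hr, fluorescence.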

A short description of test [3]: Caspase-3/7 induction in CHO-K1 cells by small molecules, qHTS assay (AID 1346980). Note: nearly all actives have a fitted effect of over 15% in size. In a few lines: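 Luminescent Caspase-Glo 3/7 read (30min, room temperature) quantified apoptosis induction. Cells were wild-type CHO-K1, treated with compound for 17hr at 37 C and 5% CO2.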
Test [4] in a line: Caspase-3/7 induction in HepG2 cells by small molecules, qHTS cell viability counter screen (AID 1346981). Note: series mostly up to about 92 µM; nearly all actives have a fitted effect of over 30% in size. In a few lines: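 Cell viability is measured as a cytotoxicity counter screen alongside the Caspase-Glo 3/7 readout in identical wells. Wild-type HepG2 cells are treated with test compounds for 16 hr at 37 C before CellTiter-Fluor addition and a 1-hr incubation.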
Test [5] has as its target Acetylcholinesterase (Homo sapiens) (UniProt P22303). Kind of test: Acetylcholinesterase (AChE) small molecule antagonists: colormetric cell-based qHTS assay (AID 1347395; calls by dose curve; note: nearly all actives have a fitted effect of over 30% in size; note: potency is the fitted concentration of half-maximal effect). An outline of the steps: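 Quantitative HTS in attached SH-SY5Y cells: 30 min compound exposure, then 90 min with acetylthiocholine and DTNB at 37 C; colour from thiocholine reports AChE activity.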

Test [6] has the same target. Kind of test: Acetylcholinesterase (AChE) small molecule antagonists: enzyme-based qHTS assay (AID 1347397; calls by dose curve; note: nearly all actives have a fitted effect of over 55% in size; note: potency is the fitted concentration of half-maximal effect). The note with it: Potency: AChE enzyme activity inhibition. In a few lines: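 First, recombinant human AChE (50 mU/mL as dispensed) received test compound or DMSO. Second, plates stood 30 min at room temperature. Third, DTNB and acetylthiocholine were added, followed by 10 min at room temperature and colorimetric detection.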

Test [7] concerns the target Nuclear receptor subfamily 1 group I member 2 (Homo sapiens) (UniProt O75469). Kind of test: Human pregnane X receptor (PXR) small molecule agonists, qHTS assay (AID 1346982). Note: nearly all actives have a fitted effect of over 35% in size. Note: potency is the fitted concentration of half-maximal effect. An outline of the steps:
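Cells: HepG2 stably carrying PXR-Luc. Medium held 5% charcoal-stripped FBS. Compounds in DMSO added after 5 hr plating, incubated 24 hr, then luminescence quantified with ONE-Glo.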

The target of test [8] is Nuclear receptor subfamily 1 group I member 2 (Rattus norvegicus) (UniProt Q9R1A7). Kind of test: Rat pregnane X receptor (rPXR) activation by small molecules, qHTS assay (AID 1346983). Note: nearly all actives have a fitted effect of over 20% in size. The note with it: rPXR luciferase reporter cells, One-Glo luminescence, 24 h; max activation: stronger effect = higher value. In a few lines:
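Luminescent readout (One-Glo luciferase, 30 min room temperature) followed 24 hr compound treatment at 37 C of rPXR cells plated 2,000 per well and preincubated 5hr; qHTS format with compounds delivered in DMSO.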

Test [9] deals with Nuclear receptor subfamily 1 group I member 2 (Homo sapiens) (UniProt O75469). Kind of test: CYP3A4 induction through human pregnane X receptor (PXR) by small molecules, qHTS assay (AID 1346984). Note: nearly all actives have a fitted effect of over 40% in size. In a few lines:
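Quantitative HTS in DPX-2 cells, i.e. HepG2 transfected with PXR response element and CYP3A4-promoter luciferase. Compounds in DMSO incubated 24hr at 37C; then P450-Glo CYP3A4 substrate, 3uM final, 3hr; One-Glo luminescence.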

Test [10] has the same target. Kind of test: Human pregnane X receptor (PXR) activation by small molecules, qHTS assay (AID 1346985). Note: nearly all actives have a fitted effect of over 40% in size. Note: potency is the fitted concentration of half-maximal effect. In a few lines:
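DPX-2 cells (HepG2 co-transfected with a PXR response element and a CYP3A4-promoter luciferase construct) were seeded at 2,000 per well, rested 5 hr at 37C, then exposed to DMSO-dissolved compounds for 24 hr. Activation was read as luciferase luminescence.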
% is set by controls: 0 for no effect and ±100 for the full control effect.

Chain of Nuclear receptor subfamily 1 group I member 2 (Homo sapiens) (O75469 whole entry, looked up): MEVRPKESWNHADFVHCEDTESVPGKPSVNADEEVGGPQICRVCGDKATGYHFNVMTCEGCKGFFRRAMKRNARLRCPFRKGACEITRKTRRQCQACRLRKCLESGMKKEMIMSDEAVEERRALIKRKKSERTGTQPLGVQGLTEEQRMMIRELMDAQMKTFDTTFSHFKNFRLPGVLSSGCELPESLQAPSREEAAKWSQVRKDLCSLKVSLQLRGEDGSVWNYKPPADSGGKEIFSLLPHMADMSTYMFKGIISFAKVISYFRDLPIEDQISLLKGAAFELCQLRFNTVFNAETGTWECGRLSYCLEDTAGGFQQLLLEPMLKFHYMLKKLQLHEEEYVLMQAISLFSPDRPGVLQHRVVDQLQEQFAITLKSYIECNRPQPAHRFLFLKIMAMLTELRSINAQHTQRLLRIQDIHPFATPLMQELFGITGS
Chain of Nuclear receptor subfamily 1 group I member 2 (Rattus norvegicus) (Q9R1A7 whole entry, looked up): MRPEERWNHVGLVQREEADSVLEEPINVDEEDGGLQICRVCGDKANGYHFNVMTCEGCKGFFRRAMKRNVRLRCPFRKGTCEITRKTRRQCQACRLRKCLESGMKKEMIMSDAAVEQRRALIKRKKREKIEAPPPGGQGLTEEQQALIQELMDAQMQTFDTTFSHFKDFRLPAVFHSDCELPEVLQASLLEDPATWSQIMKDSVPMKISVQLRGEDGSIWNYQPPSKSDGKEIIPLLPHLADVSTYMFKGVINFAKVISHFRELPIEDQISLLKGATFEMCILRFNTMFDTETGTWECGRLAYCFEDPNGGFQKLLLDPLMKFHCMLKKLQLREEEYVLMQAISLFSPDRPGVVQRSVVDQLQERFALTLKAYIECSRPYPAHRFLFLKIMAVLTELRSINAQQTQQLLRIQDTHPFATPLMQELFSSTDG
Chain of Acetylcholinesterase (Homo sapiens) (P22303 whole entry, looked up): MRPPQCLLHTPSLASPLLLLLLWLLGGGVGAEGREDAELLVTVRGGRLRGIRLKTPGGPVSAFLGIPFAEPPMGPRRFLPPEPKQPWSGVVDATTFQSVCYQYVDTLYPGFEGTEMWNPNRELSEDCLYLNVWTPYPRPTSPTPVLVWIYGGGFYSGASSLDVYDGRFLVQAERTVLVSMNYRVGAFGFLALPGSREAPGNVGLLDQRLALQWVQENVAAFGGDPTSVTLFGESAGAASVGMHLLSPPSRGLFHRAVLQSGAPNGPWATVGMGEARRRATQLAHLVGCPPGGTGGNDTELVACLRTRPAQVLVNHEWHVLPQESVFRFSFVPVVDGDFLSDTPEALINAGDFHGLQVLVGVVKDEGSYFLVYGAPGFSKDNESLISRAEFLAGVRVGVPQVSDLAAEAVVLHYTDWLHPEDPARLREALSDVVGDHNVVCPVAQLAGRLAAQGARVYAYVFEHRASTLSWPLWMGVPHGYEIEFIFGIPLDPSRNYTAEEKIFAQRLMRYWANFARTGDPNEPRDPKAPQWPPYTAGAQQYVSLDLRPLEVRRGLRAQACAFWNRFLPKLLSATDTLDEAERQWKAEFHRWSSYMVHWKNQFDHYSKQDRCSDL

In the case of `CC(C)NCC(O)c1ccc(N)c(C#N)c1` (stereo not drawn), the Potency entry in test [1], in test [2], in test [3], in test [4], in test [5] and in test [6] was “inactive” throughout.
On to `COc1cccc(C(=O)NN(C(=O)c2cc(C)cc(C)c2)C(C)(C)C)c1C`, for which the Potency entry in test [1], in [3], in test [7], in test [5] and in test [6] was “inactive” each time. Further, the Potency in test [2] is 61.1 µM (active).
Consider `ClCC(Cl)Cl`, for which the Potency result in test [1], in test [2], in [3], in [7] and in test [6] was “inactive” throughout. Besides, the Potency in test [5] was 36.8 µM (active).
With `C[C@H]1CCC[C@H](O)CCCCCc2cc(O)cc(O)c2C(=O)O1`, the Potency entry in [1], in [3], in [9], in [5] and in test [6] was “inactive” throughout. Further, the Potency was 61.6 µM (active) in test [2], 7.75 µM (active) in [7] and 12.6 µM (active) in [10]. In addition, the max activation in test [8] was -2.62%.
Consider `CCS(=O)(=O)C(C)(C)S(=O)(=O)CC`, for which the Potency entry in test [1], in test [2], in test [3], in test [7], in test [9] and in test [10] was “inactive” each time. Moreover, the Potency entry in test [5] and in [6] was “inactive” in each case. In [8], the max activation is -0.861%.
As for `CSc1nc(N=[N+]=[N-])nc(NC(C)C)n1`, the Potency result in test [1], in [2], in test [3], in test [5] and in test [6] was “inactive” in each case. Besides, in test [7], the Potency was 61.1 µM (active).
`C=CC1CC=CCC1` (stereo not drawn): the Potency result in test [1], in test [2], in test [3], in test [4], in test [5] and in [6] was “inactive” each time.
Turning to `CC(C)(C)NCC(O)c1cc(Cl)c(N)c(Cl)c1` (stereo not drawn), the Potency result in test [1], in test [2], in test [3], in test [7], in [9] and in test [10] was “inactive” in each case. The Potency result in test [5] and in test [6] was “inactive” throughout. Also, in test [8], the max activation is -2.23%.
For `CCCCc1c(C)nc(NCC)[nH]c1=O`, the Potency result in test [1], in [2], in test [3], in [4], in test [5] and in test [6] was “inactive” throughout.
Consider `CNC(=O)Oc1ccc(N(C)C)c(C)c1`, for which the Potency result in test [1], in [2], in [3] and in [4] was “inactive” each time. Besides, the values for the Potency in [5] and in test [6] were 5.64 µM (active) and 6.33 µM (active), respectively.
Turning to `CCCSP(=O)(OCC)Oc1ccc(Br)cc1Cl` (stereo not drawn), the Potency entry in test [1], in [2] and in test [3] was “inactive” each time. For the same compound, the Potency is 29.7 µM (active) in test [7], 6.88 µM (active) in test [5] and 3.87 µM (active) in [6].
Take `CC1=C(C(=O)Nc2ccccc2)S(=O)(=O)CCO1`: the Potency entry in test [1], in [3], in test [7], in test [5] and in test [6] was “inactive” each time. Moreover, the Potency in [2] is 61.1 µM (active).
Consider `CCC(=O)c1ccccc1`, for which the Potency result in test [1], in test [2], in test [3], in test [7], in test [5] and in test [6] was “inactive” each time.
`COc1ccc2c(c1OC)CN1CCc3cc4c(cc3C1C2)OCO4` (stereo not drawn): the Potency entry in [1], in [3], in [4], in test [7], in test [9] and in test [10] was “inactive” each time. The max activation in test [8] was 0.596%. The Potency in test [5] was 8.71 µM (active); in test [6], 5.49 µM (active).
Regarding `CCOC(=O)NC(=S)Nc1ccccc1NC(=S)NC(=O)OCC`, the Potency result in [1], in test [3], in test [4], in test [5] and in [6] was “inactive” throughout. The Potency in [7] was 27.3 µM (active).
`C#C[C@]1(O)C=C[C@H]2[C@@H]3CCC4=CC(=O)CC[C@@H]4[C@H]3CC[C@@]21CC`: the Potency entry in test [1], in [3], in test [4], in test [9], in [10] and in test [5] was “inactive” throughout. In addition, in test [6], the Potency entry is “inactive”. The Potency in test [7] is 29.8 µM (active). Also, in test [8], the max activation was -1.56%.
As for `COC(=O)COc1ccc(Cl)cc1Cl`, the Potency entry in [1], in test [3], in test [4], in test [7], in [5] and in test [6] was “inactive” each time.
As to `C#CCN1C(=O)COc2cc(F)c(N3C(=O)C4=C(CCCC4)C3=O)cc21`, the Potency entry in test [1], in test [3], in test [4], in [5] and in test [6] was “inactive” in each case.
Regarding `Nc1cc2c3c(c1)C(c1ccccc1)=N[C@@H](NC(=O)c1cccnc1)C(=O)N3CC2`, the Potency result in [1], in [3], in [5] and in [6] was “inactive” each time. Also, the Potency in [7] is 61.1 µM (active).
Take `CC(C)CC#N`: the Potency entry in test [1], in [3], in test [4], in test [5] and in [6] was “inactive” throughout.
In the case of `CCN(CC)c1nc(C)cc(OP(=S)(OC)OC)n1`, the Potency entry in test [1], in [3], in test [7] and in test [6] was “inactive” in each case.
Regarding `N#CC(CCc1ccc(Cl)cc1)(Cn1cncn1)c1ccccc1` (stereo not drawn), the Potency in test [2] was 43.3 µM (active); in test [7], 19.3 µM (active). Besides, the Potency entry in test [3], in test [5] and in test [6] was “inactive” throughout.
Regarding `C[C@]12CC[C@H]3[C@@H](CCC4=CC(=O)CC[C@@]43C)[C@@H]1CC[C@@H]2C(=O)O`, the Potency entry in test [1], in test [3], in [4], in [7], in [5] and in [6] was “inactive” each time.
Regarding `O=C1OC(CCN2CCCCC2)OC1(c1ccccc1)c1ccccc1` (stereo not drawn), the Potency entry in test [1], in [3], in [4], in test [7], in [5] and in [6] was “inactive” in each case.
